Holding throughout (details): mRNA level, 48 h; actives raise or lower the signal
Read-out in assay [1]: ABC Transporter (ABCC3), ABCC3 (gene 8714)
Nature of the assay: LTEA_HepaRG_ABCC3: Life Technologies and Expression Analysis (LTEA) Assay for ABC Transporter (ABCC3) using HepaRG (AID 2283462). The method in brief:
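Transcript level by TaqMan qRT-PCR, normalised to three housekeeping genes, fitted in both directions relative to vehicle. Chemicals tested in duplicate at eight half-log concentrations up to 100 uM for 48 h on HepaRG cells (0.5% DMSO).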

Read-out in assay [2]: ABC Transporter (ABCB11), ABCB11 (gene 8647)
Nature of the assay: LTEA_HepaRG_ABCB11: Life Technologies and Expression Analysis (LTEA) Assay for ABC Transporter (ABCB11) using HepaRG (AID 2283463). Summed up:
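ABCB11 transcript levels quantified by TaqMan qRT-PCR against three housekeeping genes after 48 h chemical exposure of HepaRG cultures. Concentrations up to 100 uM in half-log steps, 0.5% DMSO vehicle; both induction and suppression scored.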

Read-out in assay [3]: ABC Transporter (ABCC2), ABCC2 (gene 1244)
In words: LTEA_HepaRG_ABCC2: Life Technologies and Expression Analysis (LTEA) Assay for ABC Transporter (ABCC2) using HepaRG (AID 2283464). The method in brief:
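Endpoint is ABCC2 transcript level from qRT-PCR, normalized to three housekeeping genes and fitted bidirectionally relative to DMSO. Human HepaRG cells received test chemical for 48 h at up to 100 uM (8 points, half-log steps, 0.5% DMSO), duplicate wells.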

Read-out in assay [4]: Broad substrate specificity ATP-binding cassette transporter ABCG2 (Homo sapiens) (UniProt Q9UNQ0)
Nature of the assay: LTEA_HepaRG_ABCG2: Life Technologies and Expression Analysis (LTEA) Assay for ABC Transporter (ABCG2) using HepaRG (AID 2283465). Summed up:
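ABCG2 transcript was quantified by TaqMan qRT-PCR against three housekeeping genes in HepaRG cells. Cells were treated in duplicate for 48 h across an 8-point half-log series up to 100 uM, with 0.5% DMSO vehicle. Gain or loss versus DMSO was fit.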

Read-out in assay [5]: ATP-citrate lyase (ACLY), ACLY (gene 47)
In words: LTEA_HepaRG_ACLY: Life Technologies and Expression Analysis (LTEA) Assay for ATP-citrate lyase (ACLY) using HepaRG (AID 2283466). The method in brief: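 ACLY mRNA quantified by qRT-PCR on Fluidigm arrays against three housekeeping genes, after 48 h chemical treatment of HepaRG cells (top concentration 100 uM, half-log steps, 0.5% DMSO vehicle). Up- or down-regulation fitted relative to DMSO.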

Read-out in assay [6]: Peroxisomal acyl-coenzyme A oxidase 1 (ACOX1) gene, ACOX1 (gene 51)
In words: LTEA_HepaRG_ACOX1: Life Technologies and Expression Analysis (LTEA) Assay for Peroxisomal acyl-coenzyme A oxidase 1 (ACOX1) gene using HepaRG (AID 2283467). The method in brief: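 ACOX1 transcript levels were quantified by TaqMan qRT-PCR against three housekeeping genes after 48 h chemical exposure of differentiated human HepaRG cells. Exposure used eight half-log steps topping at 100 uM, 0.5% DMSO vehicle, in duplicate. Bidirectional curve fits were made relative to DMSO.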

Read-out in assay [7]: Bcl-2 (BAD) gene, BAD (gene 572)
Nature of the assay: LTEA_HepaRG_BAD: Life Technologies and Expression Analysis (LTEA) Assay for Bcl-2 (BAD) gene using HepaRG (AID 2283469). Summed up:
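Read-out: qRT-PCR of BAD mRNA, normalized to three housekeeping genes. Human HepaRG cultures got 48 h chemical exposure in 0.5% DMSO, duplicate eight-point half-log series topping at 100 uM. Gain or loss of signal fitted versus DMSO vehicle.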

Read-out in assay [8]: Bcl-2 (BAX) gene, BAX (gene 581)
In words: LTEA_HepaRG_BAX: Life Technologies and Expression Analysis (LTEA) Assay for Bcl-2 (BAX) gene using HepaRG (AID 2283470). Summed up:
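Cells were thawed, plated for 48 h, moved to serum-free induction medium and dosed for 48 h (highest concentration 100 uM, half-log steps, 0.5% DMSO). Total RNA was then analysed for BAX expression by qRT-PCR.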

Read-out in assay [9]: adenosine kinase (ADK) gene, ADK (gene 132)
Nature of the assay: LTEA_HepaRG_ADK: Life Technologies and Expression Analysis (LTEA) Assay for adenosine kinase (ADK) gene using HepaRG (AID 2283471). Summed up:
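Read-out is ADK transcript level measured by qRT-PCR and normalised to three housekeeping genes. Cells are human HepaRG, dosed for 48 h at up to 100 uM in 0.5% DMSO. Gain or loss of signal is fitted against DMSO controls.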

Read-out in assay [10]: Alpha-fetoprotein (AFP) gene, AFP (gene 174)
Nature of the assay: LTEA_HepaRG_AFP: Life Technologies and Expression Analysis (LTEA) Assay for Alpha-fetoprotein (AFP) gene using HepaRG (AID 2283472). The method in brief:
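Chemicals were tested on differentiated HepaRG cells for 48 hours at eight concentrations up to 100 uM, with 0.5% DMSO as vehicle. AFP expression was then quantified by qRT-PCR and analyzed for gain or loss relative to DMSO.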

Read-out in a further assay: BCL2L11 (gene 10018)
Nature of the assay: LTEA_HepaRG_BCL2L11: Life Technologies and Expression Analysis (LTEA) Assay for Bcl-2 (BCL2L11) gene using HepaRG (AID 2283473). Summed up: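 BCL2L11 transcript levels are measured by Fluidigm qRT-PCR, normalized to three housekeeping genes. HepaRG cultures were plated 48 h, then treated 48 h with test chemical (top 100 uM, half-log, 0.5% DMSO vehicle); curves were fitted bidirectionally against DMSO.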

Read-out in assay [11]: Apolipoprotein A-V (APOA5) gene, APOA5 (gene 116519)
Nature of the assay: LTEA_HepaRG_APOA5: Life Technologies and Expression Analysis (LTEA) Assay for Apolipoprotein A-V (APOA5) gene using HepaRG (AID 2283474). The method in brief:
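APOA5 transcript levels were quantified by qRT-PCR, normalized to three housekeeping genes, after 48 h chemical treatment of HepaRG cells (8 points, 100 uM maximum, half-log steps, 0.5% DMSO). Curves fitted in both directions against vehicle.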

Read-out in assay [12]: Apoptosis regulator Bcl-2 (Homo sapiens) (UniProt P10415)
Nature of the assay: LTEA_HepaRG_BCL2: Life Technologies and Expression Analysis (LTEA) Assay for Bcl-2 gene using HepaRG (AID 2283475). The method in brief:
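Plated human HepaRG cells are exposed to test chemicals for 48 h across eight concentrations from 100 uM downward in half-log steps (0.5% DMSO). BCL2 expression is then measured by qRT-PCR with housekeeping normalisation and fitted bidirectionally against vehicle.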

Read-out in assay [13]: Bcl-2 (BID) gene, BID (gene 637)
In words: LTEA_HepaRG_BID: Life Technologies and Expression Analysis (LTEA) Assay for Bcl-2 (BID) gene using HepaRG (AID 2283476). The method in brief: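 Cells are plated, cultured 48 h, switched to serum-free induction medium, then dosed 48 h (100 uM top, half-log steps, 0.5% DMSO). RNA is isolated and BID expression read by qRT-PCR.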

Read-out in another assay: Caspase-3 (Homo sapiens) (UniProt P42574)
Nature of the assay: LTEA_HepaRG_CASP3: Life Technologies and Expression Analysis (LTEA) Assay for cysteine-aspartic acid protease (CASP3) using HepaRG (AID 2283477). Summed up: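 Expression of CASP3 was quantified by TaqMan qRT-PCR against three housekeeping genes (ACTB, GAPDH, POLR2A), bidirectionally versus 0.5% DMSO. HepaRG cultures received compounds in duplicate, top 100 uM with half-log steps, for 48 h in serum-free induction medium.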

Read-out in assay [14]: Cytochrome P450 (CYP24A1), CYP24A1 (gene 1591)
In words: LTEA_HepaRG_CYP24A1: Life Technologies and Expression Analysis (LTEA) Assay for Cytochrome P450 (CYP24A1) using HepaRG (AID 2283478). The method in brief:
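mRNA of CYP24A1 quantified by TaqMan qRT-PCR (ACTB/GAPDH/POLR2A normalization) after 48 h chemical exposure of HepaRG cells, top concentration 100 uM, half-log steps, 0.5% DMSO vehicle, duplicates. Curves fitted bidirectionally against DMSO baseline.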

Read-out in assay [15]: Cytochrome P450 (CYP1A2), CYP1A2 (gene 1544)
Nature of the assay: LTEA_HepaRG_CYP1A2: Life Technologies and Expression Analysis (LTEA) Assay for Cytochrome P450 (CYP1A2) using HepaRG (AID 2283479). Summed up: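 CYP1A2 transcript measured by TaqMan qRT-PCR against three housekeeping genes after 48-hour chemical exposure of HepaRG cells. Eight-point half-log series topping at 100 uM in 0.5% DMSO, duplicates; gain or loss fitted relative to vehicle.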

Read-out in assay [16]: cysteine-aspartic acid protease (CASP8), CASP8 (gene 841)
Nature of the assay: LTEA_HepaRG_CASP8: Life Technologies and Expression Analysis (LTEA) Assay for cysteine-aspartic acid protease (CASP8) using HepaRG (AID 2283480). Summed up: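 CASP8 transcript measured by TaqMan qRT-PCR with ACTB/GAPDH/POLR2A normalization, after 48 h chemical exposure of HepaRG cells in serum-free induction medium. Eight concentrations, top 100 uM, half-log steps, 0.5% DMSO vehicle; fits in both directions versus DMSO.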

Read-out in assay [17]: Cytochrome P450 (CYP2B6), CYP2B6 (gene 1555)
In words: LTEA_HepaRG_CYP2B6: Life Technologies and Expression Analysis (LTEA) Assay for Cytochrome P450 (CYP2B6) using HepaRG (AID 2283481). The method in brief:
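CYP2B6 transcript level quantified by qRT-PCR against three housekeeping genes, fitted bidirectionally relative to DMSO. HepaRG cultures received chemicals for 48 h, 8-point half-log series from 100 uM in 0.5% DMSO, duplicate wells, serum-free induction medium.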

Read-out in assay [18]: Alkaline Phosphatase, Placental (ALPP) gene, ALPP (gene 250)
In words: LTEA_HepaRG_ALPP: Life Technologies and Expression Analysis (LTEA) Assay for Alkaline Phosphatase, Placental (ALPP) gene using HepaRG (AID 2283468). The method in brief: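 ALPP transcript level, measured by qRT-PCR and normalized to three housekeeping genes (ACTB, GAPDH, POLR2A), after 48 h dosing of differentiated HepaRG in serum-free induction medium. Top concentration 100 uM with half-log dilutions (8 points, 0.5% DMSO, duplicates); bidirectional fitting relative to DMSO.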

Each structure is given as a SMILES string. Calls of active or inactive are those of the source. Rule for the calls: active = hit-call score of the fitted dose curve at least 0.9, where 1 is the maximum; inactive = score below 0.9.

Chain of Broad substrate specificity ATP-binding cassette transporter ABCG2 (Homo sapiens) (Q9UNQ0 whole entry, looked up): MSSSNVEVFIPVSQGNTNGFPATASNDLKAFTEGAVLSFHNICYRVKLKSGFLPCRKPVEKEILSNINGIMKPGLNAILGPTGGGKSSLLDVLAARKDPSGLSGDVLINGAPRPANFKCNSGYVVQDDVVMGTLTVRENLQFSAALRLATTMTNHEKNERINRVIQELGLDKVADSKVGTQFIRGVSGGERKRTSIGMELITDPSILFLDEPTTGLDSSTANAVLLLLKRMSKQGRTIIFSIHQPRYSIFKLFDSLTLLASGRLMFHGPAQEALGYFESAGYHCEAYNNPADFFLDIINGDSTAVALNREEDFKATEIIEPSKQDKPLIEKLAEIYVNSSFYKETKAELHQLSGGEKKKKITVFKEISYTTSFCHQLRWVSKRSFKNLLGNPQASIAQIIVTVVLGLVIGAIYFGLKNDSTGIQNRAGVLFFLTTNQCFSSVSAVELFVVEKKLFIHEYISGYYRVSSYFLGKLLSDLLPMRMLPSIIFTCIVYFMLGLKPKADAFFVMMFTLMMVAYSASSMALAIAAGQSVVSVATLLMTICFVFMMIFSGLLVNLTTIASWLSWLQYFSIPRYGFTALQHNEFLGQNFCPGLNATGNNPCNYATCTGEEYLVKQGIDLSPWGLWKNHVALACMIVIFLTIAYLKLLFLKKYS
Chain of Caspase-3 (Homo sapiens) (P42574 whole entry, looked up): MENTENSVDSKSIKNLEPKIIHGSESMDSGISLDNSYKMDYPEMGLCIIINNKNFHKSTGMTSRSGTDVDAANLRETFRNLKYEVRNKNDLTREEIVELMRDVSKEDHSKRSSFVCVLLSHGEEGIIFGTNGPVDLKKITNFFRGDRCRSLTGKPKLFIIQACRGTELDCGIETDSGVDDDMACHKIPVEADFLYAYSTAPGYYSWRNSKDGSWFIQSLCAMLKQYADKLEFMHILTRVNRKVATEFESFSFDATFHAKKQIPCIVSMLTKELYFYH
Chain of Apoptosis regulator Bcl-2 (Homo sapiens) (P10415 whole entry, looked up): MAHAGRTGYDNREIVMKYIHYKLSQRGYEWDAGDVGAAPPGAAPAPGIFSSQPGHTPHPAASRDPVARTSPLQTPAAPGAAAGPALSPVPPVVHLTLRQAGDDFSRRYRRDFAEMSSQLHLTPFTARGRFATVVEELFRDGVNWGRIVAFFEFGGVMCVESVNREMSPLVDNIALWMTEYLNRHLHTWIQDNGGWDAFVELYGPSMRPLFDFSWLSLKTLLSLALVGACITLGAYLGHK

Usually AC50 stands for the concentration at which the activity in the assay is half-maximal. As to `CC(C1CC1)C(O)(Cn1cncn1)c1ccc(Cl)cc1` (stereo not given), the outcome in assay [1], in assay [2], in assay [3], in assay [4], in assay [6] and in [7] was inactive. Further, the result (in assay [8]; in assay [9]; with BCL2L11 (gene 10018); in assay [11]; in assay [12]; in assay [13]) was inactive. The outcome (with Caspase-3 (Homo sapiens); in assay [14]; in assay [15]; in assay [16]) was inactive. Moreover, the AC50 is 31.7 µM (active) in [5], 20.5 µM (active) in assay [10] and 1.06 µM (active) in assay [17].
`COc1cc(OC)nc(Sc2cccc(Cl)c2C(=O)O)n1`: the compound was called inactive in [1], in assay [2], in [3], in assay [4], in assay [5] and in assay [6]. Moreover, the outcome (in assay [18]; in [8]; in assay [9]; in assay [10]; with BCL2L11 (gene 10018); in [11]) was inactive. Also, the compound was called inactive (in [12]; with Caspase-3 (Homo sapiens); in assay [14]; in assay [15]; in [16]; in assay [17]).
As to `CCc1cccc(CC)c1N(COC)C(=O)CCl`, the result in [1], in [2], in [3], in [4], in assay [5] and in assay [6] was inactive. Further, the call (in assay [18]; in [8]; in assay [9]; in assay [10]; with BCL2L11 (gene 10018); in [11]) was inactive. Also, the call (in assay [12]; in assay [13]; with Caspase-3 (Homo sapiens); in assay [14]; in assay [15]) was inactive. Moreover, the AC50 in assay [17] was 50 µM (active).

For the origin of these results see PubChem BioAssay (EPA / NIEHS).
